Experimental data from PubChem BioAssay (Tox21).
“And” between values parts separate entries of the source, which are not always exact repeats. Identical values can stand only once. Inconclusive results are not listed. Where a call stands in place of a potency, no number is given. Some structures have more than one record in an assay (separate samples or runs), and their calls can disagree. The source made the active and inactive calls. Calls follow the shape of the dose curve; as a rule, active = well fitted curve in the direction sought with a large enough effect in the repeat runs; inconclusive = weak or mixed curves; inactive = no such curve, though single readings can be large; an effect the other way counts as inactive or inconclusive.

Assays:
[1] = molecular target: Voltage-gated inwardly rectifying potassium channel KCNH2 (Homo sapiens) (UniProt Q12809); assay: Human Ether-a-go-go-Related Gene (hERG) channel small molecule antagonists: fluorescence cell-based qHTS assay (AID 1671200); also: nearly all actives have a fitted effect of over 50% in size; also: potency is read from the fitted curve at half-maximal effect;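 as to activity change, negative = inhibition: hERG-expressing U2OS cells given a thallium stimulus after FluxOR II dye loading; series mostly up to about 77 µM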
Chain of Voltage-gated inwardly rectifying potassium channel KCNH2 (Homo sapiens) (Q12809 whole entry, looked up): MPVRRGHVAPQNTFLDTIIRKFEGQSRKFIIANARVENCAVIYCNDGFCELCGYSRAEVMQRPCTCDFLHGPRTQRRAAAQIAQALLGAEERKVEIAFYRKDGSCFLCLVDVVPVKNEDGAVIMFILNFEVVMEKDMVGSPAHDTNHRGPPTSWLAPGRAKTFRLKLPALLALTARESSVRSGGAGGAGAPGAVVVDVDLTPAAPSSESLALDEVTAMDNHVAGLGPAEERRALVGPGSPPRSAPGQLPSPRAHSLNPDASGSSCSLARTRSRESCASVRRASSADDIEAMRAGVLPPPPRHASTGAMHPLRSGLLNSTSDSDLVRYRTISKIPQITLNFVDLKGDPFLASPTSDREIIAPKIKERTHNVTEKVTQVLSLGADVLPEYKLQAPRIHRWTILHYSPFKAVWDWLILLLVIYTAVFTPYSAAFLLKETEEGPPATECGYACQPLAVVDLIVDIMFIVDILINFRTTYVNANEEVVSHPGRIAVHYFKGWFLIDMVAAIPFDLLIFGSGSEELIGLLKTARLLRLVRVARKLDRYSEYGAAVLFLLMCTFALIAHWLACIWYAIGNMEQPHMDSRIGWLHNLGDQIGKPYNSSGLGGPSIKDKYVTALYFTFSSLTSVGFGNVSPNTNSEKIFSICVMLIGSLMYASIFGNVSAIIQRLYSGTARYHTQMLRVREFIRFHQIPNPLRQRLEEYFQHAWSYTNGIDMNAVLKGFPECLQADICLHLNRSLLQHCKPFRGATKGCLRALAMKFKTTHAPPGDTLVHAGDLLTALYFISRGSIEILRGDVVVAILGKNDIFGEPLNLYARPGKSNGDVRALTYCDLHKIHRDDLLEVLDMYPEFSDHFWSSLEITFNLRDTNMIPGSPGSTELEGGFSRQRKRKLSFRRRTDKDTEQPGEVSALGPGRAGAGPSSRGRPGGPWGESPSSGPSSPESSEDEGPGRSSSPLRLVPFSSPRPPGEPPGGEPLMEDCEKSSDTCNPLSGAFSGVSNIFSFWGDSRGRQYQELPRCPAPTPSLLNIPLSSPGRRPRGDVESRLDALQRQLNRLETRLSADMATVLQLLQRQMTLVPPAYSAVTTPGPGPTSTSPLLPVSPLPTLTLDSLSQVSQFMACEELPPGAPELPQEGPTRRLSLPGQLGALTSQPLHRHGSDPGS
Procedure, shortened: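 hERG-U2OS cells plated overnight at 37 C, loaded with FluxOR II dye 1 h at RT in dark; after 10 min, thallium stimulus added. Fluorescence (480/540 nm) read kinetically for 2 min at 1 s intervals.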

[2] = molecular target: Cytochrome P450 2C9 (Homo sapiens) (UniProt P11712); assay: Cytochrome P450 Family 2 Subfamily C Member 9 (CYP2C9) small molecule antagonists: luciferase reporter qHTS assay (AID 1671198); also: nearly all actives have a fitted effect of over 50% in size; also: potency is read from the fitted curve at half-maximal effect; as to activity change, negative = inhibition: series mostly up to about 120 µM
Chain of Cytochrome P450 2C9 (Homo sapiens) (P11712 whole entry, looked up): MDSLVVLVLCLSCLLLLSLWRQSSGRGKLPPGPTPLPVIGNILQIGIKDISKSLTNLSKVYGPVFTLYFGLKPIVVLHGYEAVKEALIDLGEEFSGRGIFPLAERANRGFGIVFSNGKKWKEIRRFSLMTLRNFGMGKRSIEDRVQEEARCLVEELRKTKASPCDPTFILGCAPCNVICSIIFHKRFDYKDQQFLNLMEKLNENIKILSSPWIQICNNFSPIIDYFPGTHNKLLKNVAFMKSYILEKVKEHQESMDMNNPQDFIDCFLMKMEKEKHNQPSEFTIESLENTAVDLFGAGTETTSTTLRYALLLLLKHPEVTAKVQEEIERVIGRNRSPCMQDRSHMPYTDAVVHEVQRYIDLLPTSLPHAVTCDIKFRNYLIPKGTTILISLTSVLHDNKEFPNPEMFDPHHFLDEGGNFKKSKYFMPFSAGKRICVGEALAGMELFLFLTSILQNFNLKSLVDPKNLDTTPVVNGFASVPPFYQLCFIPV
Procedure, shortened: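 Enzyme-substrate mix preincubated with compound 10 min at room temperature; reaction started with NADPH regeneration solution, 1 h 37C. Luminescent luciferin product read after 20 min detection reagent.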

[3] = molecular target: Cytochrome P450 1A2 (Homo sapiens) (UniProt P05177); assay: Cytochrome P450 Family 1 Subfamily A Member 2 (CYP1A2) small molecule antagonists: luciferase reporter qHTS assay (AID 1671199); also: nearly all actives have a fitted effect of over 50% in size; also: potency is read from the fitted curve at half-maximal effect; as to activity change, negative = inhibition: series mostly up to about 120 µM
Chain of Cytochrome P450 1A2 (Homo sapiens) (P05177 whole entry, looked up): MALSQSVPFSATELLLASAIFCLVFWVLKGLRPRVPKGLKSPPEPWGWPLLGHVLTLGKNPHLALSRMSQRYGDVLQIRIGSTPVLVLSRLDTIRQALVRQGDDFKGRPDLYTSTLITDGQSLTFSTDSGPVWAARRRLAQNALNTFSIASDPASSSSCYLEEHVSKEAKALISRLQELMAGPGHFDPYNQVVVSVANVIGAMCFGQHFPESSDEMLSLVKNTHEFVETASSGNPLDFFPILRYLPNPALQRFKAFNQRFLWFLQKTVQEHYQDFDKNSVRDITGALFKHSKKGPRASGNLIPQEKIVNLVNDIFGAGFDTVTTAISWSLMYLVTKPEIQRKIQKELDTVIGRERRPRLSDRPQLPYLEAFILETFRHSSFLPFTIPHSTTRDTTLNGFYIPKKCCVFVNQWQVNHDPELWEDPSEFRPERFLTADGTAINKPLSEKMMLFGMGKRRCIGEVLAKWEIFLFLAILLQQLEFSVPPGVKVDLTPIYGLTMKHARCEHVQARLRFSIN
Procedure, shortened: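 Quantitative high-throughput format using the P450-Glo CYP1A2 system. Reaction initiated by NADPH regeneration solution, 1 h at room temperature, then stopped with detection reagent; luminescence measured 20 min later.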

[4] = molecular target: Cytochrome P450 3A4 (Homo sapiens) (UniProt P08684); assay: Cytochrome P450 Family 3 Subfamily A Member 4 (CYP3A4) small molecule antagonists: luciferase reporter qHTS assay (AID 1671201); also: series mostly up to about 120 µM; nearly all actives have a fitted effect of over 50% in size
Chain of Cytochrome P450 3A4 (Homo sapiens) (P08684 whole entry, looked up): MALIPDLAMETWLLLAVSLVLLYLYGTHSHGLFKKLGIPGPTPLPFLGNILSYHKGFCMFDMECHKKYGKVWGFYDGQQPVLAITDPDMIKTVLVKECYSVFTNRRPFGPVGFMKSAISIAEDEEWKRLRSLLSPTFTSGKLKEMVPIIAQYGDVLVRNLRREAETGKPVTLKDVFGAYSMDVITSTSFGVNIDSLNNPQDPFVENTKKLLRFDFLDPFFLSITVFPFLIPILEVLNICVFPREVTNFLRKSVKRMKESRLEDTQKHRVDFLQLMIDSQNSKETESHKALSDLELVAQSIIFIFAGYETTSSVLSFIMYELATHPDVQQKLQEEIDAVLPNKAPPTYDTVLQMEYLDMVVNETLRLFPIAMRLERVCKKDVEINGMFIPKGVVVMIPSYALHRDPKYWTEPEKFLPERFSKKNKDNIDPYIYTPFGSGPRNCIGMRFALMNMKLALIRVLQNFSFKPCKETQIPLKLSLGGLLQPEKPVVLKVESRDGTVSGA
Procedure, shortened: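 P450-Glo CYP3A4 luminescent assay: compounds preincubated 10 min at room temperature with enzyme and proluciferin substrate, NADPH regeneration added, 1 h room-temperature reaction, stopped with luciferin detection reagent; luminescence read after 20 min. Ketoconazole positive control.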

[5] = molecular target: Cytochrome P450 2C19 (Homo sapiens) (UniProt P33261); assay: Cytochrome P450 Family 2 Subfamily C Member 19 (CYP2C19) small molecule antagonists: luciferase reporter qHTS assay (AID 1671197); also: nearly all actives have a fitted effect of over 65% in size; also: potency is read from the fitted curve at half-maximal effect; as to activity change, negative = inhibition: series mostly up to about 120 µM
Chain of Cytochrome P450 2C19 (Homo sapiens) (P33261 whole entry, looked up): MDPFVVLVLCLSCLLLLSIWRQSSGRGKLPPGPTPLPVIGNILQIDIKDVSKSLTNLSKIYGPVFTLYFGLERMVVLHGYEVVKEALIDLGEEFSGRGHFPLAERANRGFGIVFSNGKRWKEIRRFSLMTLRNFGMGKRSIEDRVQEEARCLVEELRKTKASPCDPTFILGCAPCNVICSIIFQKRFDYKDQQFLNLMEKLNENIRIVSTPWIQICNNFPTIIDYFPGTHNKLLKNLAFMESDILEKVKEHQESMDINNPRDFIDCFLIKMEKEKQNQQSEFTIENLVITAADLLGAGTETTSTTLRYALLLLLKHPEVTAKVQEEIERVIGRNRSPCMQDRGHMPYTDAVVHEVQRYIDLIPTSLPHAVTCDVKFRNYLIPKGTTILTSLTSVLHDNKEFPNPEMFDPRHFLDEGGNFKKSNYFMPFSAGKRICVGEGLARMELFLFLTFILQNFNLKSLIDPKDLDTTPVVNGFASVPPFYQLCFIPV
Procedure, shortened: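 Quantitative high-throughput screen of the Tox21 library using CYP2C19 with proluciferin substrate. Reaction: NADPH regeneration, 37C, 1 h, after 10 min compound preincubation at room temperature. Readout: luminescence.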

Structure (SMILES) | Potency [1] | Potency [2] | Potency [3] | Potency [4] | Potency [5] | activity change, negative = inhibition [2]
CN(C)c1nc(N(C)C)nc(N(C)C)n1 | inactive |  |  |  |  | 
Nc1ncn([C@@H]2O[C@H](CO)[C@@H](O)[C@H]2O)c(=O)n1 | inactive | inactive | inactive | inactive |  | 
CCCC(=O)O | inactive | inactive | inactive | inactive |  | 
CCCCOCCOCCOCCO | inactive | inactive |  | inactive | inactive | 
COc1cc([C@@H]2c3cc4c(cc3[C@H](O)[C@H]3COC(=O)[C@H]23)OCO4)cc(OC)c1OC | inactive | 2.83 µM (active) and 2.19 µM (active) | 35.6 µM (active) |  |  | 
O=C=Nc1ccc(Cc2ccc(N=C=O)cc2)cc1 | inactive | 6.98 µM (active) | inactive |  |  | 
Cc1cc2nc3c(=O)[nH]c(=O)nc-3n(C[C@H](O)[C@H](O)[C@H](O)CO)c2cc1C |  |  |  | inactive |  | -0.762% [at 23.6 µM] (inactive)
O=P(O)(O)O | inactive |  |  |  |  | 
c1ccc2c(c1)Oc1ccccc1S2 |  |  | 12.8 µM (active) and 8.94 µM (active) | inactive | inactive and 71 µM (active) | 
O=c1oc(=O)c2cc3c(=O)oc(=O)c3cc12 | inactive | inactive | inactive |  |  | 
Cc1ccc(C(=O)c2cc(O)c(O)c([N+](=O)[O-])c2)cc1 | inactive |  | inactive |  | inactive | 
CCCCCCCCCCCO | inactive |  |  | inactive | 20.5 µM (active) and inactive | 
O=C1c2cccc(O)c2C(=O)c2c(O)cccc21 | inactive |  | 9.03 µM (active) and 6.45 µM (active) | inactive | 28.6 µM (active) and 38.9 µM (active) | 
O=[N+]([O-])c1ccc2c(c1)Cc1ccccc1-2 | inactive |  | 2 µM (active) and 8.94 µM (active) | inactive | 22.4 µM (active) and 20 µM (active) | 
CC(CCC(=O)O)(c1ccc(O)cc1)c1ccc(O)cc1 | inactive |  | inactive | inactive | 71.8 µM (active) and 35.6 µM (active) | 
COC(=O)C1=C(C)NC(C)=C(C(=O)OCCN(C)Cc2ccccc2)C1c1cccc([N+](=O)[O-])c1 (centres undefined) | 10.9 µM (active) and 8.49 µM (active) |  | inactive |  |  | 

Structure (SMILES) | Potency [1] | Potency [2] | Potency [3] | Potency [4] | Potency [5] | activity change, negative = inhibition [2]
Nc1ccc(S(=O)(=O)Nc2cnc3ccccc3n2)cc1 | inactive | 11.2 µM (active) and 15.5 µM (active) |  | inactive | 39.9 µM (active) | 
Nc1ccccc1N | inactive |  | 2.58 µM (active) and 13.8 µM (active) |  | 40.9 µM (active) and 17.8 µM (active) | 
C#C[C@]1(O)CC[C@H]2[C@@H]3CCC4=Cc5oncc5C[C@]4(C)[C@H]3CC[C@@]21C | inactive |  | inactive |  |  | 
CC(C)(C)NC(=O)[C@H]1CC[C@H]2[C@@H]3CC[C@H]4NC(=O)C=C[C@]4(C)[C@H]3CC[C@]12C | inactive |  | inactive | inactive |  | 
CCC(C)OC(=O)c1ccc(O)cc1 (centres undefined) | inactive |  | 20.1 µM (active) and 35.6 µM (active) | inactive | 35.8 µM (active) and 25.2 µM (active) | 
OC(CCl)CCl | inactive | inactive |  | inactive | inactive | 
Cc1ccc(C)c(O)c1C | inactive |  | 28.1 µM (active) and 28.3 µM (active) | inactive | inactive | 
Cc1[nH]c(=O)c(C#N)cc1-c1ccncc1 |  | 29.1 µM (active) | 56.4 µM (active) and inactive | inactive |  | 
C[C@]12CC[C@H]3[C@@H](CCC4=CC(=O)CC[C@@]43C)[C@@H]1CC[C@@H]2C(=O)CO | inactive | 39.9 µM (active) and 27.5 µM (active) |  | inactive | 7.1 µM (active) and 8.71 µM (active) | 
c1ccc2cc(Nc3ccc(Nc4ccc5ccccc5c4)cc3)ccc2c1 | inactive | inactive |  | inactive | inactive | 
COC(=O)CCC(=O)OC | inactive | inactive |  | inactive | inactive | 
COc1ccc(OC)c(C(O)CNC(=O)CN)c1 (centres undefined) | inactive |  |  |  | 20 µM (active) and 24.5 µM (active) | 
O=C(c1ccc(OCCN2CCCCC2)cc1)c1c(-c2ccc(O)cc2)sc2cc(O)ccc12 | 21.9 µM (active) and 43.6 µM (active) |  |  |  |  | 
CC(C)CC(C)(O)C#CC(C)(O)CC(C)C (centres undefined) | inactive |  |  |  |  | 
O=C(/C=C/C=C/c1ccc2c(c1)OCO2)N1CCCCC1 | inactive | 12.7 µM (active) and 35.6 µM (active) | 28.3 µM (active) and 22.4 µM (active) |  |  | 
